Drawing on PMC11062922 (Nature Chemical Biology, 2023), this text covers potency estimated from few doses for 15 compounds.

Where two headings read alike, the source gives them in different places.

Common to all, as to parameters: species or system human, MV4-11 + K-562 + COLO205 + SK-N-BE2 + OVCAR-8
Assay [1] deals with FLT3. Particulars: read-out: apparent Kd, n = 1.
In assay [2] the test system is MYLK3. Particulars: read-out: apparent Kd, n = 1.
The test system of assay [3] is PRKD2. The settings on record: read-out: apparent Kd, n = 1.
Assay [4] relates to PRKD3. The settings on record: read-out: apparent Kd, n = 1.
For assay [5], the system named is PRKCD. Particulars: read-out: apparent Kd; compound concentrations: 100 nM and 1000 nM (sheet 'Samples'), CATDS: 4.2478831197515603E-2; n = 1.
Assay [6] relates to PRKCQ. The settings on record: read-out: apparent Kd, n = 1.
For assay [7], the system named is PIP4K2C. The settings on record: read-out: apparent Kd, n = 1.
In assay [8] the test system is CDKL5. The settings on record: read-out: apparent Kd, compound concentrations: 100 nM and 1000 nM (sheet 'Samples'), n = 1.
For assay [9], the system named is LATS1. The settings on record: read-out: apparent Kd; compound concentrations: 100 nM and 1000 nM (sheet 'Samples'), CATDS: 3.7561417632614502E-2; n = 1.
For assay [10], the system named is MARK4. Particulars: read-out: apparent Kd, n = 1.
The test system of assay [11] is CDK7. Particulars: read-out: apparent Kd, n = 1.
In assay [12] the test system is ERCC2. The settings on record: read-out: apparent Kd, n = 1.
In assay [13] the test system is FER. The settings on record: read-out: apparent Kd, n = 1.
For assay [14], the system named is PLK4. The settings on record: read-out: apparent Kd, n = 1.
Assay [15] has as its system PRKAA1. The settings on record: read-out: apparent Kd, n = 1.
Assay [16] relates to PTK2B. The settings on record: read-out: apparent Kd, n = 1.
Assay [17] concerns PTK2. The settings on record: read-out: apparent Kd, n = 1.
The test system of assay [18] is RPS6KA6. The settings on record: read-out: apparent Kd, n = 1.
Assay [19] deals with STK10. The settings on record: read-out: apparent Kd; compound concentrations:100 nM and 1000 nM (sheet 'Samples'); n = 1.
For assay [20], the system named is DYRK1A. The settings on record: read-out: apparent Kd, compound concentrations: 100 nM and 1000 nM (sheet 'Samples'), n = 1.
Setting [21] is: compound concentrations:100 nM and 1000 nM (sheet 'Samples').

In the case of `Cc1cccc(Nc2nc(N[C@H]3CCNC3)ncc2C(N)=O)c1.Cl` [GSK2197149A], the potency estimated from few doses in [1] (setting [21]) was 1.07 µM; in assay [2] (setting [21]), 2.04 µM; in assay [3] (setting [21]), 1.17 µM; in [4] (setting [21]), 1.89 µM.

Regarding `NCC(NC(=O)c1cc(-c2cn[nH]c2)c(-c2ccnc3[nH]ccc23)s1)c1ccccc1.NCC(NC(=O)c1cc(-c2cn[nH]c2)c(-c2ccnc3[nH]ccc23)s1)c1ccccc1.O=C(O)C(F)(F)F.O=C(O)C(F)(F)F` (stereo not drawn) [GSK1325775A], the potency estimated from few doses in [5] was 0.712 µM; in assay [6] (compound concentrations: 100 nM and 1000 nM (sheet 'Samples'), CATDS: 3.02069836024773E-2), 2.04 µM.

With `CN(C)CCNC(=O)Nc1ccc(N(C)c2ccnc(Nc3ccc(CS(C)(=O)=O)cc3)n2)cc1.Cl` [GW830900A], the potency estimated from few doses in [1] (setting [21]) was 0.0399 µM; in [7] (setting [21]), 1.84 µM.

As for `CNCC#Cc1c(F)ccc2c1/C(=C/c1[nH]ccc1OC)C(=O)N2.Cl` [RO0281601-001], the potency estimated from few doses in [8] (CATDS: 0.30453752260001898) is 0.00943 µM; in [1] (compound concentrations: 100 nM and 1000 nM (sheet 'Samples'), CATDS: 6.9218069305552701E-2), 0.105 µM; in [9], 0.394 µM; in assay [10] (compound concentrations: 100 nM and 1000 nM (sheet 'Samples'), CATDS: 2.40121909495257E-2), 1.38 µM; in [2] (compound concentrations: 100 nM and 1000 nM (sheet 'Samples'), CATDS: 6.4458343159200099E-2) it was 0.121 µM.

`CS(=O)(=O)CCn1c(=O)c(Oc2ccc(F)cc2F)cc2cnc(NC3CCOCC3)nc21` [RO5027956-000]: the potency estimated from few doses in [11] (setting [21]) was 0.349 µM; in assay [12] (setting [21]), 0.317 µM; in assay [13] (setting [21]), 0.431 µM; in [10] (setting [21]) it was 1.95 µM; in [7] (setting [21]) it was 0.462 µM; in assay [14] (setting [21]), 0.568 µM. Further, the potency estimated from few doses was 1.21 µM in [15] (setting [21]); 0.998 µM in assay [6] (setting [21]); 0.417 µM in assay [16] (setting [21]); 0.814 µM in [17] (setting [21]); 0.506 µM in assay [18] (setting [21]); 2.32 µM in assay [19].

On to `COc1cc(Nc2nccc(-c3cnn4ncccc34)n2)cc(OC)c1` [GW801372X], for which the potency estimated from few doses was 0.141 µM in [8] (CATDS: 4.3388944669180397E-2); 0.17 µM in [20] (CATDS: 3.9916528669642001E-2); 0.0224 µM in assay [1] (compound concentrations: 100 nM and 1000 nM (sheet 'Samples'), CATDS: 0.110722345436643); 0.648 µM in assay [7] (compound concentrations: 100 nM and 1000 nM (sheet 'Samples'), CATDS: 2.38914066508359E-2); 0.604 µM in assay [17] (compound concentrations: 100 nM and 1000 nM (sheet 'Samples'), CATDS: 2.4454982719063802E-2).

Turning to `CNc1cc(-c2ccc3c(N)n[nH]c3c2)nc(N)n1` [GSK2224810A], the values for the potency estimated from few doses in assay [2] (setting [21]) and in [18] (setting [21]) were 0.457 µM and 0.899 µM, respectively.

As for `CNCc1ccc(-c2cc(-c3nc(-c4ccc(S(=O)(=O)C(C)C)cc4)cnc3N)on2)cc1` [VE-822], in assay [7] (setting [21]), the potency estimated from few doses was 0.186 µM.

In the case of `Cc1ccccc1-n1ncc(C(=O)c2ccccc2)c1N` [RO1151248-000], the potency estimated from few doses in assay [11] (compound concentrations: 100 nM and 1000 nM (sheet 'Samples'), CATDS: 3.2970650229379797E-2) was 0.492 µM; in [8] (CATDS: 1.7260547192186899E-2), 2.24 µM; in assay [12] (compound concentrations: 100 nM and 1000 nM (sheet 'Samples'), CATDS: 3.4220969225155197E-2), 0.462 µM; in assay [13] (compound concentrations: 100 nM and 1000 nM (sheet 'Samples'), CATDS: 3.2819446415030699E-2) it was 0.496 µM; in [14] (compound concentrations: 100 nM and 1000 nM (sheet 'Samples'), CATDS: 2.3524551530655802E-2), 0.946 µM; in assay [15] (compound concentrations: 100 nM and 1000 nM (sheet 'Samples'), CATDS: 2.2348662654876499E-2), 1.06 µM. Besides, the potency estimated from few doses is 2.02 µM in assay [6] (compound concentrations: 100 nM and 1000 nM (sheet 'Samples'), CATDS: 1.77818646264679E-2); 0.568 µM in [16] (compound concentrations: 100 nM and 1000 nM (sheet 'Samples'), CATDS: 3.03657064915384E-2); 0.848 µM in [17] (compound concentrations: 100 nM and 1000 nM (sheet 'Samples'), CATDS: 2.47359073742957E-2); 0.489 µM in [18] (compound concentrations: 100 nM and 1000 nM (sheet 'Samples'), CATDS: 3.3090095643126802E-2).

Consider `CCN(CC)Cc1ccc(Nc2nccc(-c3cnn4ncccc34)n2)cc1` [GW780056X], for which the potency estimated from few doses in assay [11] (compound concentrations: 100 nM and 1000 nM (sheet 'Samples'), CATDS: 2.0395381874141399E-2) was 1.24 µM; in assay [1] (compound concentrations: 100 nM and 1000 nM (sheet 'Samples'), CATDS: 9.2784316233310501E-2), 0.0488 µM; in assay [3] (compound concentrations: 100 nM and 1000 nM (sheet 'Samples'), CATDS: 2.64855086193518E-2) it was 0.58 µM; in assay [4] (compound concentrations: 100 nM and 1000 nM (sheet 'Samples'), CATDS: 3.09987339896893E-2), 0.398 µM.

On to `c1ccc(-c2n[nH]cc2Nc2ccnc3ccccc23)nc1` [GW694077X], for which the potency estimated from few doses in assay [20] (CATDS: 7.5630271191524906E-2) was 0.0803 µM; in assay [3] (compound concentrations: 100 nM and 1000 nM (sheet 'Samples'), CATDS: 7.8874466930765497E-2) it was 0.074 µM; in assay [4] (compound concentrations: 100 nM and 1000 nM (sheet 'Samples'), CATDS: 6.6484920518239093E-2) it was 0.104 µM.

With `CS(=O)(=O)Nc1ccc(-c2ccnc3[nH]ccc23)cc1` [GSK993273A], the potency estimated from few doses in assay [7] (setting [21]) was 0.482 µM.

With `O=C1N=C(N[C@H](CO)c2ccccc2)S/C1=C\c1ccc2ncccc2c1` [RO4554339-000], the potency estimated from few doses was 0.303 µM in assay [2] (compound concentrations: 100 nM and 1000 nM (sheet 'Samples'), CATDS: 0.15441229792148201); 0.671 µM in [3] (compound concentrations: 100 nM and 1000 nM (sheet 'Samples'), CATDS: 0.111650130871897).

As for `COc1cc[nH]c1/C=C1\C(=O)Nc2ccc([N+](=O)[O-])c(N3CC[C@@H](O)C3)c21` [RO0504985-000], the potency estimated from few doses is 0.0467 µM in [8] (CATDS: 0.118567124910979); 0.989 µM in assay [1] (compound concentrations: 100 nM and 1000 nM (sheet 'Samples'), CATDS: 3.5682803402027001E-2).

With `O=C1N=C(N[C@@H](CO)Cc2ccccc2)S/C1=C\c1ccc2ncccc2c1` [RO4509200-000], the potency estimated from few doses in assay [8] (CATDS: 0.117206813575506) is 0.975 µM; in assay [20] (CATDS: 0.168916103718072), 0.44 µM.
